In PubChem BioAssay:
Unmarked numbers belong to inactive results.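 Rule for the calls, unless noted: active = compounds killing one labelled cell type while sparing the other, by normalised counts and ratio limits, not self-fluorescent; inactive = the rest.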

Tested on: Hepatitis C virus NS3 helicase
Assay: HCV NS3 helicase inhibitors, primary screen, biochemical, fluorescence polarization, LOPAC1280 library (AID 687035; in the data active = inhibition above about 37%)
Conditions: Purified HCV NS3 helicase, Cy5-dT15 ssDNA binding fluorescence polarization; hits give high values; concentration not given here

Row | SMILES | inhibition [%]
1 | CCCCS(=N)(=O)CCC(N)C(=O)O (stereo not given) | 1
2 | Nc1nc(N)c2nc(CNc3ccc(C(=O)NC(CCC(=O)O)C(=O)O)cc3)cnc2n1 (stereo not given) | -4
3 | CC1=C(C(=O)O)N2C(=O)[C@@H](NC(=O)C(N)c3ccccc3)[C@H]2SC1 (stereo not given in full) | -4
4 | CC1CC2C3CCC4=CC(=O)C=C[C@]4(C)[C@@]3(F)[C@@H](O)C[C@]2(C)[C@@]1(O)C(=O)CO (stereo not given in full) | -1
5 | CC(C)NC[C@H](O)COc1cccc2ccccc12 | -3

Tested on: not listed separately
Assay: Cy5 fluorescence quenching or enhancement artefacts, artefact control for HCV NS3 helicase inhibitor project, biochemical, LOPAC1280 (AID 687037; call rule not given here)
Conditions: Cy5-DNA-NS3h complex fluorescence interference counterscreen

Row | SMILES | fluorescence ratio (interference)
6 | CCCCS(=N)(=O)CCC(N)C(=O)O (stereo not given) | 1
7 | Nc1nc(N)c2nc(CNc3ccc(C(=O)NC(CCC(=O)O)C(=O)O)cc3)cnc2n1 (stereo not given) | 0.9
8 | CC1=C(C(=O)O)N2C(=O)[C@@H](NC(=O)C(N)c3ccccc3)[C@H]2SC1 (stereo not given in full) | 0.9
9 | CC1CC2C3CCC4=CC(=O)C=C[C@]4(C)[C@@]3(F)[C@@H](O)C[C@]2(C)[C@@]1(O)C(=O)CO (stereo not given in full) | 1
10 | CC(C)NC[C@H](O)COc1cccc2ccccc12 | 1

Tested on: not listed separately
Assay: differential killing of epithelial or mesenchymal cells, primary screen, imaging, PC-3E GFP, TEM4-18 mCherry, co-culture (AID 1345086);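 note: normalised mesenchymal count divided by normalised epithelial count so high means epithelial killing; cells exposed to compound for 72 h before imaging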
Conditions: imaging cell counts, at 1 µM, actives lie on both sides, counts scaled to control wells, 1 = unselective

Row | SMILES | red/green cell ratio (normalised)
11 | CC[C@]1(O)CC2CN(CCc3c([nH]c4ccccc34)[C@@](C(=O)OC)(c3cc4c(cc3OC)N(C)[C@H]3[C@@](O)(C(=O)OC)[C@H](OC(C)=O)[C@]5(CC)C=CCN6CC[C@]43[C@@H]65)C2)C1 (stereo not given in full) | 1.24
12 | C[C@]12CCC3c4ccc(O)cc4CCC3C1CCC2=O (stereo not given in full) | 0.96
13 | OC[C@@H](O)[C@@H](O)[C@H](O)[C@@H](O)CO | 1.05
14 | COC(=O)/C=C/C(=O)OC | 1.23
15 | C=CC[C@@H]1/C=C(\C)C[C@H](C)C[C@H](OC)[C@H]2O[C@@](O)(C(=O)C(=O)N3CCCC[C@H]3C(=O)O[C@H](/C(C)=C/[C@@H]3CC[C@@H](O)[C@H](OC)C3)[C@H](C)[C@@H](O)CC1=O)[C@H](C)C[C@@H]2OC | 1.19
16 | O=c1ccn([C@@H]2O[C@H](CO)[C@@H](O)[C@H]2O)c(=O)[nH]1 | 0.9
17 | CC(=O)OCC(=O)[C@@]1(O)CCC2C3CCC4=CC(=O)C=C[C@]4(C)[C@@]3(Cl)[C@@H](Cl)C[C@@]21C (stereo not given in full) | 1
18 | N#C[C@@H]1C[C@@H]2C[C@@H]2N1C(=O)[C@@H](N)C12CC3CC(CC(O)(C3)C1)C2 | 0.9
19 | Cc1coc2c1C(=O)C(=O)c1c-2ccc2c1CCCC2(C)C | 1.04
20 | O=C1c2c(O)cccc2[C@@H](O[C@@H]2O[C@H](CO)[C@H](O)[C@@H](O)[C@H]2O)c2cc(CO)cc(O)c21 | 0.78
21 | COC1=C(OC)C(=O)C(C/C=C(\C)CC/C=C(\C)CC/C=C(\C)CC/C=C(/C)CC/C=C(\C)CC/C=C(\C)CC/C=C(\C)CC/C=C(\C)CC/C=C(\C)CCC=C(C)C)=C(C)C1=O | 1.1
22 | OC(c1cc(C(F)(F)F)nc2c(C(F)(F)F)cccc12)C1CCCCN1 (stereo not given) | 0.94
23 | C[C@H]1COC2=C1C(=O)C(=O)c1c2ccc2c1CCCC2(C)C | 0.82
24 | CCCCS(=N)(=O)CCC(N)C(=O)O (stereo not given) | 0.93
25 | CC[C@@]1(O)C(=O)OCc2c1cc1n(c2=O)Cc2cc3cc(O)ccc3nc2-1 | 0.94
26 | Oc1cc2c(cc1O)C1c3ccc(O)c(O)c3OCC1(O)C2 (stereo not given) | 1.05
27 | Nc1nc(N)c2nc(CNc3ccc(C(=O)NC(CCC(=O)O)C(=O)O)cc3)cnc2n1 (stereo not given) | 0.95
28 | Clc1ccc(CCC(Cn2ccnc2)Sc2c(Cl)cccc2Cl)cc1 (stereo not given) | 0.84
29 | N#CC(c1ccc(Cl)cc1)c1c(Cl)cc(-n2ncc(=O)[nH]c2=O)cc1Cl (stereo not given) | 0.84
30 | Cc1cc(=O)c(C(=O)N[C@@H](C(=O)N[C@@H]2C(=O)N3C(C(=O)O)=C(CSc4nnnn4C)CSC23)c2ccc(O)cc2)c[nH]1 (stereo not given in full) | 0.9

Row | SMILES | red/green cell ratio (normalised)
31 | COc1ccc2nc3cc(Cl)ccc3c(Nc3cc(CN4CCCC4)c(O)c(CN4CCCC4)c3)c2n1 | 1.19
32 | CC1=C(C(=O)O)N2C(=O)[C@@H](NC(=O)C(N)c3ccccc3)[C@H]2SC1 (stereo not given in full) | 1.15
33 | CC(C)C(C)/C=C/C(C)C1CCC2C3=CC=C4CC(O)CCC4(C)C3CCC21C (stereo not given) | 0.85
34 | CC1CC2C3CCC4=CC(=O)C=C[C@]4(C)[C@@]3(F)[C@@H](O)C[C@]2(C)[C@@]1(O)C(=O)CO (stereo not given in full) | 1.04
35 | CC(C)(CO)[C@@H](O)C(=O)NCCC(=O)O | 1.39
36 | CN1C(C(=O)Nc2ccccn2)=C(O)c2sc(Cl)cc2S1(=O)=O | 0.78
37 | CC(=O)NC(CS)C(=O)O (stereo not given) | 1.09
38 | CC(NCCc1ccc(O)cc1)C(O)c1ccc(O)cc1 (stereo not given) | 1.16
39 | Cc1cc2nc3c(=O)[nH]c(=O)nc-3n(C[C@@H](O)[C@@H](O)[C@@H](O)COP(=O)(O)O)c2cc1C | 1.01
40 | CC(C)NC[C@H](O)COc1cccc2ccccc12 | 1.36
41 | CN[C@@H]1[C@H](O[C@H]2[C@H](O[C@@H]3[C@@H](O)[C@H](O)[C@@H](N=C(N)N)[C@H](O)[C@H]3N=C(N)N)O[C@@H](C)[C@]2(O)C=O)O[C@@H](CO)[C@H](O)[C@H]1O | 0.77
42 | CN(C)CC[C@H](c1ccc(Cl)cc1)c1ccccn1 | 1.35
43 | COc1ccc(C2Sc3ccccc3N(CCN(C)C)C(=O)C2OC(C)=O)cc1 (stereo not given) | 1.25
44 | Cc1c(-c2cnccn2)ssc1=S | 1.09
45 | CC(C)=CCC/C(C)=C/CC/C(C)=C/CC/C(C)=C/CC/C(C)=C/CC/C(C)=C/CC/C(C)=C/CC/C(C)=C/CC/C(C)=C/CO | 1.11
46 | Nc1nc(F)nc2c1ncn2[C@@H]1O[C@H](COP(=O)(O)O)[C@@H](O)[C@@H]1O | 1.06
47 | CC1(C)CCC[C@]2(C)[C@H]3CC(=O)O[C@]3(C)CC[C@@H]12 | 1.09
48 | Cc1cc2nc3c(=O)[nH]c(=O)nc-3n(CC(O)C(O)C(O)CO)c2cc1C (stereo not given) | 0.96
49 | N[C@@H](CC(=O)N1CCn2c(nnc2C(F)(F)F)C1)Cc1cc(F)c(F)cc1F | 1.25
50 | NC(=O)c1ncn(C2O[C@H](CO)[C@@H](O)[C@H]2O)c1N (stereo not given in full) | 0.89
